Measurements taken from PubChem BioAssay AID720518 (National Center for Advancing Translational Sciences (NCATS), 2013).
Inconclusive results are not listed. Unmarked numbers belong to inactive results. The call rests on the fitted dose curve.

Assay: qHTS for Inhibitors of Cell Surface uPA Generation: Wild-type Protective Antigen (WT-PrAg) Counterscreen for Cherry-picked Compounds; further: 0% is about no effect
Conditions: cells, WT protective antigen toxicity counterscreen; series mostly up to 115 µM; activity (protection): at the top concentration

SMILES	activity (protection)
O=C(Nc1ccc(Cl)cc1)Nc1nnc(-c2ccncc2)s1	-2.16%
CCC(NC(=S)NCc1ccc(F)cc1)c1ccccc1 (stereo not given)	0.549%
O=C(NCCN1CCOCC1)c1ccc2c(c1)N(Cc1ccc(Cl)cc1)CCS2	1.37%
COc1ccc(CC(=O)NNS(=O)(=O)c2ccccc2[N+](=O)[O-])cc1OC	-0.806%
Cc1nc(SCc2nc3ccccc3[nH]2)c2oc3cc([N+](=O)[O-])ccc3c2n1	-2.07%
Cc1nc(C(=O)N2CCC(n3nccc3NC(=O)Nc3ccccc3Cl)CC2)cs1	-1.86%
COc1ccc(-c2sc3ccccc3c2C#CCO)cc1	-1.9%
COc1ccccc1NNC(=O)C(O)(c1ccccc1OC)c1ccccc1OC	1.06%
COc1ccc(Cc2nnc(NC(=O)Nc3ccc(F)cc3)s2)cc1	6.85%
COc1cccc(NC(=O)N2C3CCCC2CC(NC(C)=O)C3)c1 (stereo not given)	0.204%
C[N+](C)(C)CCOC(=O)CBr	-0.69%
O=C(CNS(=O)(=O)c1ccc(F)cc1)Nc1ccccc1	-0.098%
O=C(COC(=O)C1CC2C=CC1C2)NCc1ccccc1Cl (stereo not given)	1.12%
O=C1CCCc2ccccc2N1Cc1ccc(F)cc1	-1.1%
CCC(NC(=O)Cc1c(C)c2c(cc(C)c3c(C)c(C)oc32)oc1=O)C(=O)O (stereo not given)	-2.27%
COCCN(C(=O)c1ccccc1OC)c1nnc(C)s1	-1.62%
Cc1cc2c(cc1S(=O)(=O)Nc1ccc(F)cc1)n(C)c(=O)c(=O)n2C	-0.472%
Cc1c(NC(=S)Nc2ccc(Cl)cc2)c(=O)n(-c2ccccc2)n1C	-0.304%
COc1ccccc1N=Nc1c(C)[nH]n(-c2ccccc2)c1=O	4.55%
CN(CC(=O)NCc1ccco1)CC(=O)Nc1c(Cl)cccc1Cl	0.145%

SMILES	activity (protection)
O=C(NNC(=O)c1cccc(-n2cccc2)c1)c1ccc(F)cc1	-0.872%
COc1cc(CNCCc2ccccc2)cc(Br)c1OCC(=O)Nc1ccccc1C	-1.07%
Cc1ccccc1NC(=O)N1CCN(c2ncccn2)CC1	-1.63%
O=C(CSc1ccc(Cl)cc1)N1CCCC1	-1.93%
O=C(NNC(=O)c1ccc2ccccc2c1)Nc1ccc(F)cc1	1.47%
CCC(C)NC(=O)c1ccc2nc(-c3ccc(OC)c(OC)c3)c(-c3ccc(OC)c(OC)c3)nc2c1 (stereo not given)	-2.18%
O=C(COc1ncnc2sccc12)Nc1cccc(S(=O)(=O)N2CCCC2)c1	-0.649%
O=C(Nc1ccnn1C1CCN(CCCC2CCCC2)CC1)c1ccccc1	-2.33%
COc1ccccc1NC(=O)Cn1nnc(-c2ccccc2NC(=O)c2cc3ccccc3oc2=O)n1	-0.855%
Cc1nc2ncccn2c1-c1csc(Nc2ccc(S(N)(=O)=O)cc2)n1	-1.41%
Cc1ccc(S(=O)(=O)N2CCOCC2)cc1C(=O)OC1CCOC1=O (stereo not given)	-1.14%
Cc1ccc2sc(NNC(=O)c3ccc4c(c3)OCCO4)nc2c1C	-2.4%
Cc1ccc(/C=N/NC(=O)c2ccc3nc[nH]c3c2)s1	-2%
CC(C)N1CCc2c(sc(NC(=O)CCc3ccccc3)c2C(N)=O)C1	4.95%
Cc1cc(C)n(-c2cc(C(=O)O)cc(C(=O)O)c2)n1	-0.913%
O=C(Cc1ccccc1)Nc1ccc(NC(=O)c2ccccc2)c(Cl)c1	-1.13%
CCOc1ccc(C(=O)NCCO)cc1	-0.622%
CN(C)C(=O)NC(NC(=S)Nc1ccccc1)C(Cl)(Cl)Cl (stereo not given)	-1.51%
CC(C)Cn1cnc2c1c(=O)[nH]c(=O)n2Cc1ccccc1	0.91%
O=C1c2ccccc2[C@@H]2C[C@H](NC34CC5CC(CC(C5)C3)C4)[C@@H](O)CCN12	-1.03%
